The values below come from PubChem BioAssay (NCI).

Holding throughout (experiment): NCI-60 one-dose screen, 48 h (100 = growth as untreated, 0 = no growth, -100 = all killed)
Conditions in all cases: 10 µM unless noted

The test system of assay [1] is SK-MEL-2 melanoma.
Assay [2] concerns EKVX NSCLC.
Assay [3] deals with SN12C renal.
The test system of assay [4] is UO-31 renal.
Assay [5] deals with TK-10 renal.
In assay [6] the test system is ACHN renal.
The test system of assay [7] is CAKI-1 renal.
Assay [8] deals with A498 renal.
In assay [9] the test system is CCRF-CEM leukemia.
For assay [10], the system named is MOLT-4 leukemia.
The subject of assay [11] is SR leukemia.
Assay [12] relates to RPMI-8226 leukemia.
Assay [13] has as its system OVCAR-8 ovarian.
The test system of assay [14] is OVCAR-5 ovarian.
Assay [15] concerns OVCAR-4 ovarian.
In assay [16] the test system is SK-OV-3 ovarian.
Assay [17] concerns IGROV1 ovarian.
Assay [18] deals with OVCAR-3 ovarian.
In assay [19] the test system is HS 578T breast.
The subject of assay [20] is NCI/ADR-RES ovarian.

The structures appear in SMILES notation. About 83,000 compounds went through this panel and 20% of them were active in at least one assay; those are over-represented in the sample as a whole.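 96-well plates, one dose, 48 hours. Percent growth reported; active if below 10.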 Unmarked numbers belong to inactive results. The source made the active and inactive calls.

For the compound `Brc1ccsc1Br`, the growth was 101% in assay [1]; 114% in assay [2]; 113% in assay [3]; 91.3% in assay [4]; 109% in assay [5]; 112% in [6]. The growth in [7] is 99.6%; in assay [8], 141%; in [9], 102%; in assay [10], 108%; in [11], 107%; in assay [12], 103%. The growth is 122% in assay [13]; 106% in assay [14]; 107% in assay [15]; 94.8% in assay [16]; 103% in assay [17]; 122% in assay [18]. Also, in [19], the growth was 129%.

`O=[N+]([O-])c1ccc(SSc2ccc([N+](=O)[O-])cc2Cl)c(Cl)c1`: the growth in assay [1] is 104%; in [2], 87.9%; in assay [3], 93.4%; in assay [4], 64.7%; in assay [5], 105%; in assay [6], 97.7%. Also, the growth in assay [7] was 87.7%; in assay [8], 22.7%; in [9], 98.9%; in assay [10], 78.1%; in assay [11] it was 84.5%; in [12], 80%. The growth in assay [13] is 100%; in assay [14] it was 126%; in assay [15], 83%; in assay [16] it was 104%; in assay [17], 69.6%; in assay [18], 101%. In [19], the growth is 90.5%.

For the compound `c1ccc2c(N=NSc3ncnc4nc[nH]c34)c3ccccc3nc2c1`, the growth in [1] was -23.6% (active); in assay [2] it was 16.7%; in assay [3] it was 4.81% (active); in [4], 4.86% (active); in assay [5] it was 36.4%; in assay [6], -27.8% (active). In addition, the growth was 19.7% in assay [7]; -8% (active) in assay [8]; -4.86% (active) in assay [9]; -17.4% (active) in [10]; -28.1% (active) in assay [11]; -1.28% (active) in assay [12]. Further, the growth was -25.7% (active) in [13]; -9.11% (active) in assay [14]; -8.92% (active) in assay [15]; -14.2% (active) in [16]; 6.28% (active) in [17]; 5.13% (active) in assay [18]. Moreover, the growth in assay [19] is 53.6%; in assay [20], -33.4% (active).

Regarding `COc1cnc2c(c1)C(=O)c1c-2n(CCCN2CCN(C)CC2)c(=O)c2cc(Cl)ccc12`, the growth in assay [1] is 32.3%; in assay [2], 51.5%; in assay [3], 43%; in assay [4], 40.1%; in assay [5], 48.5%; in [6] it was 18.4%. Further, the growth is 45.3% in assay [7]; -4.26% (active) in assay [8]; -14.6% (active) in [9]; -36.6% (active) in assay [10]; -9.29% (active) in assay [11]; 43.5% in assay [12]. The growth in [13] is 31%; in assay [14] it was 77.9%; in assay [15], 43.9%; in assay [16], 52.3%; in assay [17] it was 58.9%; in assay [18] it was 68.3%. Further, in assay [19], the growth is 54.8%.

On to `Oc1ccc(-c2nnc3c4[nH]ccc4ncn23)cc1`, for which the growth in [1] is 113%; in assay [2] it was 93.6%; in assay [3], 95.2%; in assay [4] it was 76.3%; in [5], 92.3%; in [6] it was 87.9%. Further, the growth in assay [7] was 84.7%; in assay [8], 74.4%; in [9] it was 108%; in assay [10], 93.3%; in assay [11], 82.4%; in assay [12] it was 97.7%. In addition, the growth in assay [13] was 99.6%; in assay [14], 113%; in assay [15], 102%; in assay [16], 99.7%; in assay [17], 84%; in assay [18], 107%. For the same compound, in assay [19], the growth is 95%.

Take `COc1ccc2nc3cc(Cl)ccc3c(NC(=O)CSc3ccc(Cl)cc3)c2c1`: the growth in assay [1] was -88.5% (active); in assay [2] it was -62.4% (active); in [3], -75.3% (active); in [4], -96.1% (active); in assay [5] it was -96.1% (active); in assay [6] it was -94.6% (active). The growth was -90.8% (active) in assay [7]; -99% (active) in [8]; 1.21% (active) in [9]; -52% (active) in assay [10]; -10.1% (active) in assay [11]; -41.4% (active) in [12]. Further, the growth in assay [13] was -63.8% (active); in [14] it was -87.2% (active); in assay [15], -96.8% (active); in assay [16], -94.2% (active); in [17], -91.5% (active); in assay [18], -96.4% (active). For the same compound, the results for the growth in assay [19] and in [20] were -43.2% (active) and -65% (active), respectively.

Turning to `CNCCCn1c2c(c3ccc(Cl)cc3c1=O)C(=O)c1cc(OC)cnc1-2`, the growth in [1] is 77.3%; in assay [2] it was 63.8%; in assay [3], 39.7%; in [4], 33.4%; in assay [5], 54.2%; in [6] it was 19.8%. For the same compound, the growth is 35.3% in [7]; 20.5% in assay [8]; -22.5% (active) in assay [9]; -29.9% (active) in assay [10]; -33.5% (active) in assay [11]; -56.3% (active) in [12]. Moreover, the growth was 40.8% in assay [13]; 91.9% in assay [14]; 58.8% in assay [15]; 23.7% in [16]; 50.3% in assay [17]; 49.3% in assay [18]. Also, in [19], the growth is 71.7%.

In the case of `COc1ccc(Cl)cc1Nc1nc(C(F)(F)F)ccc1C(=O)NN`, the growth is 11.7% in assay [1]; 27.9% in [2]; 35.7% in assay [3]; 33.6% in assay [4]; 26.1% in assay [5]; 6.99% (active) in [6]. Moreover, the growth is 20.5% in assay [7]; 75.3% in assay [8]; -76.5% (active) in assay [9]; 24.5% in [10]; 1.9% (active) in assay [11]; 4.71% (active) in [12]. For the same compound, the growth is 18.9% in assay [13]; 40.6% in [14]; -4.08% (active) in assay [15]; 8.79% (active) in [16]; 30.3% in assay [17]; 33.6% in [18]. Besides, the growth was 95.8% in assay [19] and 9.26% (active) in [20].
